# Sampled rows, rich in hits. Any-hit rate of the full collection: about 4%.
# CCHF vOTU inh: CCHFV vOTU protease inhibition | Pep-AMC fluorescence | inhibition, % at 11.5 µM | 0.55% of 370,000 active | AID 651958; further: 0% = vehicle wells with enzyme and 100% = no enzyme wells
# Mtb betalactam: beta-lactam sensitization of Mtb H37Rv. M. tuberculosis H37Rv growth with meropenem, percent inhibition. inhibition, % at 25 µM. 0.27% of 330,000 active; call rule not given here;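 further: growth measured after seven days incubation then overnight dye step; 0% = bacteria only wells and 100% = bacteria with antibiotic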
# FBA Mtb inh: inhibits M. tuberculosis FBA enzyme. 2.3% of 360,000 active. P9WQA3. purified M. tuberculosis FBA, fluorescence read-out. inhibition, % at 1 µM. AID 588726; in the data active means inhibition above about 27%;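 further: 0% = vehicle and 100% = reference inhibitor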
# MazEF act: activators of E. coli MazEF toxin-antitoxin RNase; AID 504720; FAM/BHQ RNA-DNA oligo cleavage fluorescence, 5 h; activation, % at 20 µM; 0.32% of 350,000 active; in the data active means activation above about 50%
# Target sequence (P0AE70 whole entry, looked up): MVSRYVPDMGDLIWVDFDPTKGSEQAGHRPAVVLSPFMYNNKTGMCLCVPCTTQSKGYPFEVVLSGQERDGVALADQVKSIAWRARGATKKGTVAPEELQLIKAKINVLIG
# GDH-TPI counter: GDH-TPI coupled enzyme inhibition counter-screen; GDH-TPI coupled enzyme counterscreen, NADH absorbance; inhibition, % at 4.8 µM; 1.2% of 360,000 active; AID 588335;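 further: 0% = DMSO wells and 100% = wells lacking the enzyme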
# Active calls of the source: *; ? = inconclusive; / = not tested or not shown; + = active, no number. Unless noted, no stated cut-off is given here; in the data, active means inhibition above about 30%; inactive means the rest.
SMILES,CCHF vOTU inh,Mtb betalactam,FBA Mtb inh,MazEF act,GDH-TPI counter
C/C(=N\Nc1ccccn1)c1ccc(S(=O)(=O)NCc2ccco2)cc1,15,5,0,3,28
COc1ccc(CCNC(=O)Nc2ccc3c(c2)[C@]2(CC(=O)N(CC(C)C)C2c2ccccc2)C(=O)N3C)cc1OC (some centres undefined),12,/,/,/,/
COc1ccc2nc3oc(C(=O)Nc4ccc(OC)c(OC)c4)cc3cc2c1,-6,-2,18,0,3
CCn1nc(-c2ccccc2)nc2c(=O)n(C)c(=O)nc1-2,/,98,-14,-82,4
COc1ccccc1CNC(=O)c1c(N)n(CCCN2CCOCC2)c2nc3ccccc3nc12,-50,/,82*,-27,14
CCOC(=O)C1=C(C(=O)OCC)C2N(Cc3ccc(C(F)(F)F)cc3)c3ccccc3[C@@]23C[C@@H](C(=O)OC)N(S(=O)(=O)c2cccs2)C3=N1 (some centres undefined),-8,/,/,/,/
O=C(O)CCCN1C(=O)C(=O)/C(=C(/O)c2ccc(Cl)cc2)C1c1ccccc1 (centres undefined),0,-6,4,-8,41*
Fc1ccc(Nc2c(-c3ccco3)nc3ccccn23)cc1,-105,51,133*,3,4
CCCc1cc(=O)oc2c(CN3CCN(C)CC3)c(O)ccc12,-385,1,/,3,13
CCOc1cc(/C=C(/C#N)c2ccc(F)cc2)ccc1OCc1ccc(C(=O)O)o1,26,94,3,1,34*
COc1ccc2cc(/C(C)=N/NC(=O)c3cc(C)oc3C)ccc2c1,-58,/,198*,1,9
COc1ccc(C(=O)NNC2=NS(=O)(=O)c3ccccc32)cc1OC,9,-7,-2,8,12
CS(=O)(=O)c1ccc(-c2cn3cc(C(=O)O)ccc3n2)cc1,-80,-1,114*,4,3
COc1ccccc1/C=N/N1C(=O)c2cccc3cccc(c23)C1=O,-16,0,3,0,34*
C(=N\N1CCOCC1)/c1nc(-c2ccccc2)n2ccccc12,2,-5,1,-18,34*
CCOC(=O)C1(Cc2ccccc2)CCN(Cc2ccc(C(F)(F)F)cc2)CC1,9,/,/,/,/
C=CCN1C(=O)S/C(=C/c2ccsc2)C1=O,1,-13,0,-7,23
S=C(Nc1ccccc1)OC1CCC12CCC(c1ccccc1)CC2 (centres undefined),9,/,/,/,/
Cc1oc2c(CN3CCCC3)c(O)ccc2c(=O)c1-c1ccc(Cl)cc1,-79,5,86*,6,26
CCCCc1nc(C(N)=O)c2[nH]c(=O)n(-c3ccc(OC)cc3OC)c2n1,/,?,3,-2,9
CSC(=Nc1ccccc1)C(C#N)c1nc2ccccc2[nH]1 (centres undefined),1,-3,-4,-5,8
CCOC(=O)c1sc(NC(=O)CSc2nc(-c3ccco3)cc(C(F)(F)F)n2)c(C#N)c1C,3,0,0,-4,-2
CCN(CC)c1ccc(C=NNc2ccc([N+](=O)[O-])cn2)cc1,-2,/,-5,76*,-1
Nc1ccccc1N=Cc1ccc(-c2cccc(Cl)c2)o1,-93,7,146*,33,12
COCCNC(=O)c1c(N)n(-c2cccc(C)c2)c2nc3ccccc3nc12,-123,13,183*,-2,-1
SMILES,CCHF vOTU inh,Mtb betalactam,FBA Mtb inh,MazEF act,GDH-TPI counter
O=C(O)C1Nc2c(O)cc(Cl)c([N+](=O)[O-])c2C2C=CCC12 (centres undefined),35*,7,-8,-29,10
N#C/C(=C1/CCCCCN1)c1nc2ccccc2[nH]1,18,-3,-3,-6,39*
O=C(/C=C/c1ccccc1)c1ccc2c(c1)OCO2,5,62,-5,-9,40*
COc1cc(C2C(C#N)=C(N)OC3=C2C(=O)CCC3)c([N+](=O)[O-])cc1OC (centres undefined),1,-12,8,110*,18
Cc1nc2ccc(S(=O)(=O)Nc3ccc(-c4nc5cccnc5s4)cc3)cc2s1,-82,-5,+,3,31
COC(=O)C1=CN(CC2CCCO2)C=C(C(=O)OC)C1c1cccc(O)c1 (centres undefined),-238,1,196*,5,3
Cc1cc(=O)oc2cc(NC(=O)CCC(=O)O)ccc12,-102,-5,197*,8,9
CN(C)c1ccc(C(=O)Nc2ccc(S(=O)(=O)Nc3nccs3)cc2)cc1,17,1,4,2,38*
CN(C(=O)CN1C(=O)S/C(=C\c2ccccc2)C1=O)C1CCS(=O)(=O)C1 (centres undefined),14,-6,-3,6,45*
CCN(C[C@H]1[C@@H](c2ccc(C3=CCCC3)cc2)[C@H](CO)N1c1nc(C)c(C)s1)S(=O)(=O)c1ccccc1[N+](=O)[O-],3,/,/,/,/

# Assay outcomes deposited in PubChem BioAssay by several laboratories.
